From PubChem BioAssay AID588499 (NMMLSC, 2011)
Screen size: about 360,000 compounds; about 610 (0.17%) were called active. Roughly 2% stayed inconclusive and do not appear here. No stated cut-off is given here; in the data, active means inhibition above about 30%; inconclusive means no clear call, values can overlap the other calls; inactive means below that. This excerpt belongs to a sample that is enriched for actives.

Each compound was assayed on Botulinum neurotoxin type A light chain protease (Clostridium botulinum A str. ATCC 3502) (assay: blockers of BoNT/A LC substrate cleavage – biochemical, flow cytometry, MLPCN library, primary screen (AID 588499; further: plate controls were buffer without enzyme for full effect and enzyme alone for no effect)). Details: multiplex microsphere protease substrate cleavage, at 10 µM, hits give high values.

SMILES	inhibition
COC1=NC2=NCCN2C(OC)=N1	-0.5% (inactive)
Nc1nonc1-n1nnc(C(=O)N/N=C/c2cc(Br)ccc2O)c1CSC1=NCCS1	0.6% (inactive)
CCc1ccc(CCC(=O)Nc2ccc(S(N)(=O)=O)cc2)o1	0.3% (inactive)
CC(=O)Nc1ccc(-c2ccnc3c2CC(C(=O)NC(C)C)O3)cc1 (stereo not drawn)	0.1% (inactive)
CC(NCc1nc2ccccc2n1C)C12CC3CC(CC(C3)C1)C2 (stereo not drawn)	0% (inactive)
O=C(c1c(Cl)nc2sccn12)N1CCCc2ccccc21	0% (inactive)
CCc1cccc(CC)c1NC(=S)NCc1ccc2[nH]c(C)cc2c1	34.3% (active)
CCN1CCN(c2ccc(S(=O)(=O)N3CCCCC3)cc2NC(=O)Cc2c(Cl)cccc2Cl)CC1	-1.8% (inactive)
O=C1/C(=C/c2ccc(F)cc2)SC(=S)N1NS(=O)(=O)c1ccccc1	1.8% (inactive)
O=c1c2[nH]c3ccc(Cl)cc3c2ncn1Cc1ccccn1	1% (inactive)
CC(C)(C)CC(=O)Nc1nc(C(N)Cc2ccc(C(F)(F)F)cc2)cs1 (stereo not drawn)	-0.5% (inactive)
COc1ccc(CCNC(=O)C2CC3Cn4c(nc5cc(C)c(C)cc54)C3N2C)cc1 (stereo not drawn)	-0.2% (inactive)
COc1cc(-c2nnc(Cn3cc(C(F)(F)F)ccc3=O)o2)cc(OC)c1OC	0.9% (inactive)
Cc1cc2ccccc2n1CCNC(=O)COc1ccc2ccccc2c1	61.4% (active)
CC(C)CN(C(=O)CN1CCN(S(=O)(=O)c2ccccc2)CC1)c1c(N)n(CC(C)C)c(=O)[nH]c1=O	-2.5% (inactive)
COc1cc(C(=O)NCc2cc3cc(Cl)ccc3n2C)cc(OC)c1OC	0.3% (inactive)
CCC(Cc1ccccc1)NC(=O)C1CCCCC1 (stereo not drawn)	0.2% (inactive)
O=C(C[n+]1cc(Br)cc2ccccc21)c1ccc(F)cc1	120% (active)
CC(C)C[C@@H](COCc1ccc(Cl)cc1)N1CCN(C(=O)c2ccc(Cl)cc2Cl)CCC1=O	-0.6% (inactive)
COC(=O)[C@]12CCCCC=C1N(Cc1ccco1)C(=O)[C@H](CC(=O)NCC1CCCCC1)C2	-1.1% (inactive)

SMILES	inhibition
Cc1cc(-c2nnc(CCC(=O)NC(c3ccccc3)c3ccccc3)o2)no1	0.3% (inactive)
COc1ccc(C2CC(c3cccs3)=NN2C(=O)CSc2nncs2)cc1OC (stereo not drawn)	0.2% (inactive)
COc1ccc([C@H]2N[C@]3(CCCN(Cc4ccco4)C3=O)[C@H]3C(=O)N(C)C(=O)[C@@H]23)cc1	-0.4% (inactive)
C[C@@H]1CN([C@@H](C)CO)C(=O)CCCn2nncc2CO[C@@H]1CN(C)S(=O)(=O)c1ccc(-c2ccccc2)cc1	-0.4% (inactive)
CN=c1scc(-c2cc(OC)ccc2OC)n1/N=C/c1c(C)[nH]c2ccccc12	7.7% (inactive)
COC(=O)C[n+]1cccc2ccccc21	28.6% (inactive)
O=c1c(-c2ccccc2Cl)c[nH]n1-c1ccccc1	1.7% (inactive)
O=C(NCCCn1ccnc1)C(=O)c1cn(CC(=O)N2CCCCCC2)c2ccccc12	30.5% (active)
COc1ccc(C2OC(CCc3ccccc3)Cc3[nH]c(=S)[nH]c(=O)c32)cc1 (stereo not drawn)	0.5% (inactive)
CCN(CC)C(=O)C(C)N1c2cccc3cccc(c23)S1(=O)=O (stereo not drawn)	0.5% (inactive)
CSCC[C@H](NC(=O)NCCc1ccc(F)cc1)C(=O)O	0% (inactive)
CCN(CC)C(=O)CSC1c2ccccc2C(=O)N1c1ccccc1 (stereo not drawn)	-1.6% (inactive)
CCCCN(C(=O)COc1ccc(NC(C)=O)cc1)C1CCS(=O)(=O)C1 (stereo not drawn)	1.1% (inactive)
Cc1ccc(SCC(=O)NNC(=O)c2ccc(S(C)(=O)=O)cc2)cc1	0.3% (inactive)
COc1ccc(C(=O)NC(=S)N2CCNC(=O)C2CC(=O)OC(C)C)cc1 (stereo not drawn)	-0.1% (inactive)
O=C(O)c1ccc2c(=O)n3c(nc2c1)/C(=C/c1ccc(OC(F)F)cc1OC(F)F)CC3	-1.9% (inactive)
CC1(C)c2[nH]c3ccccc3c2C[C@H]2C(=O)N(N)CC(=O)N21	-1.4% (inactive)
C#CCNC(=O)C[C@@H]1C[C@@]2(C(=O)OCC)CCCC=C2N(Cc2ccco2)C1=O	-1.2% (inactive)
Cc1ccc(C(=O)N2CCCc3ccccc32)c(Cl)c1	-0.5% (inactive)
COc1cccc(C=CC(=O)C=CC=Cc2ccccc2)c1	0.9% (inactive)

SMILES	inhibition
CNC(=O)Nc1cc(C(C)(C)C)no1	0% (inactive)
COc1ccc(/C(=N\O)c2nccc3cc(OC)c(OC)cc23)cc1OC	-0.2% (inactive)
COc1cc(/C=C2/SC(=S)N(Cc3ccccc3)C2=O)cc(OC)c1O	39.9% (active)
COc1ccc(C(c2nnnn2Cc2cccs2)N2CCN(c3ccccc3)CC2)cc1OC (stereo not drawn)	-0.3% (inactive)
Cc1c(Cl)cccc1NC(=S)NCc1ccc2c(c1)OCO2	-1.1% (inactive)
Cc1ccc(-c2nc(-c3cccnc3)sc2CC(=O)Nc2ccc(C)c(Cl)c2)cc1	51.4% (active)
O=C(CC(NC(=O)c1ccccc1)c1ccccc1)Nc1ccc(F)c(F)c1 (stereo not drawn)	-0.5% (inactive)
Cc1cc(N2CCCC2)ccc1NC(=O)COc1ccc(Cl)cc1	-8.3% (inactive)
CCOC(=O)c1cc2c(=O)n3ccccc3nc2n(CC(C)C)c1=NC(=O)c1c(-c2c(F)cccc2Cl)noc1C	60.3% (active)
CC(C)(C)c1ccc(S(=O)(=O)NC(=O)C2(C)CCN2C(=O)CC2CC2)cc1 (stereo not drawn)	-0.9% (inactive)
COC(=O)c1ccc2nc(-c3ccc(OC)c(OC)c3)c(Cc3ccccc3)n2c1	3% (inactive)
COc1cc(/C=C2\SC(=S)N(Nc3ncc(C(F)(F)F)cc3Cl)C2=O)cc(OC)c1OC	82.7% (active)
O=C1[C@@H]2C(c3cccnc3)=NO[C@@H]2C(=O)N1c1ccc(Cl)cc1Cl	-0.1% (inactive)
O=C(NCc1ccccc1)C1c2ccccc2OCC(=O)N1C1CC1 (stereo not drawn)	0% (inactive)
Cc1ccc(CNC(=O)C(=O)c2cn(CC(=O)N3CCCC3)c3ccccc23)cc1	0% (inactive)
CCOCC(=O)NCc1ccc2c(c1)cc(C)n2C	6% (inactive)
COC(=O)[C@]12CCCCC=C1N(CCC1=CCCCC1)C(=O)[C@H](CC(=O)NCC1CCCCC1)C2	0% (inactive)
COc1ccc(CCNC(=S)N2CCN(S(=O)(=O)c3ccc(F)cc3)CC2)cc1	0.6% (inactive)
